In PubChem BioAssay (EPA / NIEHS):
“And” between values parts separate entries of the source, which are not always exact repeats. Identical values can stand only once. More than one record can exist for a structure, and the calls need not agree. The source made the active and inactive calls. How the source made its calls: active means hit-call score of the fitted dose curve at least 0.9, where 1 is the maximum; inactive means score below 0.9.

Tests used:
[1] = read-out: Urokinase-type plasminogen activator receptor (uPAR), PLAUR (gene 5329); assay: BSK_4H_uPAR: BioMAP Diversity Plus: 4H Assay for Urokinase-type plasminogen activator receptor (uPAR) Biomarker Activity (AID 2283030); details: primary human endothelial cells (HUVEC); actives raise or lower the signal
How it was run: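 HUVEC, 24 h post-dose; uPAR by ELISA; bidirectional fit vs DMSO baseline.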

[2] = read-out: Vascular endothelial growth factor receptor 2 (Homo sapiens) (UniProt P35968); assay: BSK_4H_VEGFRII: BioMAP Diversity Plus: 4H Assay for Vascular endothelial growth factor receptor 2 (VEGFR2) Biomarker Activity (AID 2283031); details: primary human endothelial cells (HUVEC); actives raise or lower the signal;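 on AC50: cell-surface VEGFR2 protein level quantified by ELISA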
How it was run: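 HUVEC (human primary), 4H system; 24 h post-dose; VEGFRII by ELISA; bidirectional curve fit vs DMSO baseline; gain or loss of signal scored.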

[3] = read-out: Human Leukocyte Antigen - DR isotype (HLADR), HLA-DRA (gene 3122); assay: BSK_BE3C_HLADR: BioMAP Diversity Plus: BE3C Assay for Human Leukocyte Antigen - DR isotype (HLADR) Biomarker Activity (AID 2283032); details: primary human bronchial epithelial cells; actives raise or lower the signal
How it was run: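 Human primary bronchial epithelial cells in the BE3C system were exposed to chemicals for 24 h, after which HLA-DR levels were quantified by ELISA. Activity was fitted bidirectionally, gain or loss of signal, against DMSO as negative control and baseline.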

[4] = read-out: Vascular cell adhesion molecule 1 (VCAM1), VCAM1 (gene 7412); assay: BSK_4H_VCAM1: BioMAP Diversity Plus: 4H Assay for Vascular cell adhesion molecule 1 (VCAM1) Biomarker Activity (AID 2283033); details: primary human endothelial cells (HUVEC); actives raise or lower the signal
How it was run: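 Primary human umbilical vein endothelial cells were exposed to chemicals for 24 h, after which VCAM-1 was quantified by ELISA. Responses were fitted bidirectionally against DMSO as negative control and activity baseline.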

[5] = read-out: Interferon-gamma inducible Protein 10 (IP10), CXCL10 (gene 3627); assay: BSK_BE3C_IP10: BioMAP Diversity Plus: BE3C Assay for Interferon-gamma inducible Protein 10 (IP10) Biomarker Activity (AID 2283034); details: primary human bronchial epithelial cells; actives raise or lower the signal
How it was run: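 Human primary bronchial epithelial cells were exposed to chemicals for 24 hours, after which IP-10 levels were measured by ELISA. Data were fitted bidirectionally against DMSO, which served as the negative control and activity baseline.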

[6] = read-out: Transforming growth factor beta 1 (TGFb1), TGFB1 (gene 7040); assay: BSK_BE3C_TGFb1: BioMAP Diversity Plus: BE3C Assay for Transforming growth factor beta 1 (TGFb1) Biomarker Activity (AID 2283036); details: primary human bronchial epithelial cells; actives raise or lower the signal
How it was run: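 Human primary bronchial epithelial cells (BE3C system) were dosed with chemical and TGF-b1 levels measured by ELISA at 24 h. Activity was fitted bidirectionally relative to DMSO negative control as baseline.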

[7] = read-out: Plasminogen activator inhibitor-1 (PAI1), SERPINE1 (gene 5054); assay: BSK_BE3C_PAI1: BioMAP Diversity Plus: BE3C Assay for Plasminogen activator inhibitor-1 (PAI1) Biomarker Activity (AID 2283037); details: primary human bronchial epithelial cells; actives raise or lower the signal
How it was run: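 Human primary bronchial epithelial cells were exposed to chemical for 24 h, then PAI-1 was quantified by ELISA. Activity was fitted bidirectionally relative to the DMSO negative control baseline.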

[8] = read-out: urokinase plasminogen activator (uPA), PLAU (gene 5328); assay: BSK_BE3C_uPA: BioMAP Diversity Plus: BE3C Assay for urokinase plasminogen activator (uPA) Biomarker Activity (AID 2283038); details: primary human bronchial epithelial cells; actives raise or lower the signal
How it was run: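 ELISA read-out of uPA in human lung primary bronchial epithelial cultures, 24 h post-dosing. Gain or loss of signal fitted bidirectionally relative to DMSO baseline; cytotoxicity checked in parallel cultures via SRB total protein stain.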

[9] = read-out: Urokinase-type plasminogen activator receptor (uPAR), PLAUR (gene 5329); assay: BSK_BE3C_uPAR: BioMAP Diversity Plus: BE3C Assay for Urokinase-type plasminogen activator receptor (uPAR) Biomarker Activity (AID 2283039); details: primary human bronchial epithelial cells; actives raise or lower the signal
How it was run: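 Primary human bronchial epithelial cells were dosed with chemical and harvested 24 h later; uPAR was quantified by ELISA. Activity was fitted bidirectionally against DMSO as negative control and baseline.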

[10] = read-out: Monokine induced gamma interferon (MIG), CXCL9 (gene 4283); assay: BSK_BE3C_MIG: BioMAP Diversity Plus: BE3C Assay for Monokine induced gamma interferon (MIG) Biomarker Activity (AID 2283035); details: primary human bronchial epithelial cells; actives raise or lower the signal;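 further: MIG protein measured by ELISA in BE3C cultures after 24 h of dosing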
How it was run: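 Primary human bronchial epithelial cells treated for 24 h; MIG levels measured by ELISA, fitted bidirectionally versus DMSO. Parallel SRB total-protein staining assessed cytotoxicity.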

Measured: AC50

CC(Cl)COP(=O)(OCC(C)Cl)OCC(C)Cl (stereo not given)
not listed: [10]
inactive: all other assays above

CCc1cccc(C)c1N(C(=O)CS(=O)(=O)O)C(C)COC (stereo not given)
not listed: [10]
inactive: all other assays above

C=CC(=O)NCOCCCC
inactive: all assays above

C=CC(=O)NC(C)(C)C
not listed: [3]
inactive: all other assays above

Cc1c(O)cccc1O
not listed: [3]
inactive: all other assays above

CCN1CN(CC)CN(CC)C1
not listed: [10]
inactive: all other assays above

Nc1cccc(N)n1
not listed: [10]
inactive: all other assays above

COc1ccc(C(=O)c2ccccc2)c(O)c1
active: [4] 29.1 µM
not listed: [10]
inactive: all other assays above

CCCCCCCCCCCC(=O)N(C)CC(=O)O
active: [1] 19.5 µM and 13.4 µM | [2] 9.25 µM and 120 nM | [4] 3.87 µM and 2.41 µM
not listed: [6]
inactive: all other assays above

CCOC(=O)/C=C\C(=O)OCC
not listed: [10]
inactive: all other assays above

c1ccc(Nc2cccc3ccccc23)cc1
active: [1] 35.4 µM and 35.1 µM | [2] 33.2 µM and 32.2 µM | [3] 28 µM and 30.7 µM | [4] 31.4 µM and 28.8 µM | [5] 29.1 µM and 30.6 µM | [7] 12.7 µM and 20.4 µM | [9] 35.2 µM
inactive: [10] | [8] | [9]

c1ccc2c(c1)[nH]c1ccccc12
inactive: [1] | [2] | [4] | [5] | [6] | [7] | [8] | [9]
active: [5] 20.1 µM

CCCC(C)C(=O)OCC (stereo not given)
not listed: [6] | [10]
inactive: all other assays above

CC1=CC=C(C(C)C)CC1
not listed: [3]
inactive: all other assays above

O=C(Oc1ccccc1)c1ccccc1C(=O)Oc1ccccc1
not listed: [3]
inactive: all other assays above

CCCCCCCCCCCC(C)=O
active: [4] 29.6 µM | [5] 20 µM
inactive: all other assays above

CCCCC1C(=O)N(c2ccccc2)N(c2ccccc2)C1=O
not listed: [10]
inactive: all other assays above

CCNc1nc(NC(C)(C)C)nc(OC)n1
inactive: all assays above

COC(OC)(C(=O)c1ccccc1)c1ccccc1
inactive: all assays above

Fc1ccc(Br)cc1
not listed: [3]
inactive: all other assays above

CC(C)CCCCCOC(=O)CS
not listed: [10]
inactive: all other assays above

COc1ccc(C(=O)/C(Br)=C\C(=O)O)cc1
active: [1] 32.5 µM and 32.2 µM | [2] 29.8 µM | [4] 22.1 µM and 20 µM | [5] 20 µM | [6] 8.23 µM | [7] 8.24 µM | [8] 20 µM
inactive: [2] | [6] | [7] | [8] | [9]

C=CCCCCCCCCC=O
not listed: [10]
inactive: all other assays above

O=C1CCCCCCCCCCCN1
not listed: [3]
inactive: all other assays above

CCCCCC1=CCCC1=O
not listed: [10]
inactive: all other assays above

Clc1cc(Cl)c(Cl)c(Cl)c1Cl
active: [4] 20 µM
inactive: all other assays above

Cc1ccc([N+](=O)[O-])cc1N
not listed: [3]
inactive: all other assays above

Nc1ccc(C(=O)O)cc1
not listed: [10]
inactive: all other assays above

Oc1c(Cl)cc(Cl)c(Cl)c1Cl
active: [1] 20 µM | [4] 20 µM | [5] 20 µM | [7] 7.51 µM | [8] 6.07 µM | [9] 20 µM
inactive: [2] | [10] | [6]

c1ccc2sc(SSN3CCOCC3)nc2c1
active: [1] 6.7 µM | [4] 6.28 µM | [5] 12.3 µM
not listed: [3] | [10]
inactive: all other assays above

CC(C)C(=O)OCCc1ccccc1
not listed: [3] | [6] | [10]
inactive: all other assays above

CC(CCC(=O)O)(c1ccc(O)cc1)c1ccc(O)cc1
not listed: [3] | [6]
inactive: all other assays above

CC(c1cc(C(C)(C)C)cc(C(C)(C)C)c1O)c1cc(C(C)(C)C)cc(C(C)(C)C)c1O
not listed: [3]
inactive: all other assays above

CCOC(=O)C1=NOC(c2ccccc2)(c2ccccc2)C1
not listed: [3] | [10]
inactive: all other assays above

C=CC(=O)OCCCCCCOC(=O)C=C
active: [1] 20 µM | [2] 20 µM | [4] 20 µM | [5] 26 µM | [9] 11.4 µM
inactive: [6] | [7] | [8]

CC/C=C\CCOC(=O)c1ccccc1O
active: [1] 21.1 µM | [2] 20 µM | [4] 25.1 µM
not listed: [3] | [10]
inactive: all other assays above

CC=C(C)C(C)=O
active: [5] 20 µM
not listed: [3] | [10]
inactive: all other assays above

O=C(O)C(F)(F)C(F)(F)C(F)(F)C(F)(F)C(=O)O
not listed: [3] | [6] | [10]
inactive: all other assays above

C=CC(=O)OCCCCCCCC(C)C
active: [4] 15.7 µM
not listed: [3] | [10]
inactive: all other assays above

Nc1nc(N)nc(-c2ccccc2)n1
not listed: [3] | [6] | [10]
inactive: all other assays above

Oc1ccccc1Cc1ccccc1O
active: [7] 18 µM
inactive: [1] | [2] | [4] | [5] | [10] | [7] | [8] | [9]

CCC1(C)C(=O)N(Cl)C(=O)N1Cl (stereo not given)
not listed: [3] | [10]
inactive: all other assays above

C=CC(=O)OCC(C)OCC(C)OCC(C)OC(=O)C=C (stereo not given)
active: [1] 31.1 µM | [4] 10.1 µM | [5] 30.6 µM
not listed: [3] | [10]
inactive: all other assays above

CCCCCCCO
not listed: [3] | [10]
inactive: all other assays above

CCCCCCC=O
not listed: [3] | [10]
inactive: all other assays above

CCCCCCCCC(CO)CCCCCC (stereo not given)
active: [1] 2.51 µM | [5] 2.01 µM | [7] 1.36 µM
not listed: [3] | [10]
inactive: all other assays above

C1CNCCN1
not listed: [3] | [10]
inactive: all other assays above

CC(C)c1cccc(C(C)C)c1N
active: [4] 32 µM
not listed: [3] | [10]
inactive: all other assays above
